Our source for the inhibition values is PubChem BioAssay.

The other results are listed elsewhere or left out. A number with no mark means an inactive call. Active and inactive are the calls of the source.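 How the source made its calls, unless noted: active means inhibition above the primary screen's cutoff, its mean inhibition plus 3 SD (cut at about 35% in these data); inactive means the rest.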

Chain of Platelet-activating factor acetylhydrolase (Homo sapiens) (Q13093 whole entry, looked up): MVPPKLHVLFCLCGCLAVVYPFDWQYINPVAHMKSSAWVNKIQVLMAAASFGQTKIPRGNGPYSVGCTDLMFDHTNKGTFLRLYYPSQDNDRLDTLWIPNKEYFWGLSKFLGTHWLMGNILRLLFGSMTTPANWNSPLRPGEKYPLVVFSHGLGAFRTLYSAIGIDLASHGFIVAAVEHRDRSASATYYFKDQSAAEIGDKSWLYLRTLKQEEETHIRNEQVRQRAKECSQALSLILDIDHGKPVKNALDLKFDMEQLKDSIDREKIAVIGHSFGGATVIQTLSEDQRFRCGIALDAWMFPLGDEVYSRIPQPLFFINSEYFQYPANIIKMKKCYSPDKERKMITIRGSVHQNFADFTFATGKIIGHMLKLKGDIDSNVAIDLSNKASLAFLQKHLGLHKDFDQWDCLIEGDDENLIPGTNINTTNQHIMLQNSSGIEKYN

For one assay, the target named is Glutathione S-transferase omega-1 (Homo sapiens) (UniProt P78417). Nature of the assay: GSTO1 inhibitor hit confirmation, counter-screen for RBBP9 inhibitor project, biochemical, fluorescence polarization, triplicate (AID 2176).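 Further: loss of polarization as inhibitors block binding of rhodamine sulfonate ester activity probe; 0% = GSTO1 with DMSO and 100% = wells lacking GSTO1 enzyme.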 The conditions noted are these: recombinant GSTO1, probe fluorescence polarization; at 5.96 µM; active compounds read high.
Chain of Glutathione S-transferase omega-1 (Homo sapiens) (P78417 whole entry, looked up): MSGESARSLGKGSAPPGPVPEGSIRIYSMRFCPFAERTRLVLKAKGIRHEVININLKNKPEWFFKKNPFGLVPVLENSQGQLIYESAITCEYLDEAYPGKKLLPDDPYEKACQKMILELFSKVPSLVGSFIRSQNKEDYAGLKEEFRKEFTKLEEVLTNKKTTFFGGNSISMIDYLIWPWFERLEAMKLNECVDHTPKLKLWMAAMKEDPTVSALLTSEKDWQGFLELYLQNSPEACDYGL
By inhibition is commonly meant the drop in the measured response relative to a control, in per cent. Consider `Clc1ccccc1CSc1nnc(-c2ccco2)c(-c2ccco2)n1`, for which the inhibition is 23.6%.
`COc1ccc(OC)c(Nc2nc(-c3ccc(O)c(O)c3)cs2)c1`: the inhibition was 2.96%.
As for `c1ccc(CSc2nnc(-c3ccco3)c(-c3ccco3)n2)cc1`, the inhibition was 33.6%.
For `CC[N+](C)(CC)CCC[n+]1c(-c2ccccc2)c2cc(N)ccc2c2ccc(N)cc21`, the inhibition is 85.8% (active).
In the case of `COCCNC(=O)Nc1ccc2nc(-c3ccco3)c(-c3ccco3)nc2c1`, the inhibition is 64.7% (active).

A further assay concerns the target Platelet-activating factor acetylhydrolase (Homo sapiens) (UniProt Q13093). Nature of the assay: pPAFAH (PLA2G7) enzyme inhibitors, confirmation, biochemical, fluorescence polarization, human (AID 463230;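 active means mean inhibition of the triplicate above the hit cutoff set for the earlier primary screen, cut at about 25% in these data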;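 further: 0% = enzyme with DMSO and 100% = wells lacking pPAFAH enzyme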). Conditions: recombinant pPAFAH, FP-Rh probe fluorescence polarization; at 3.39 µM; active compounds read high. For orientation: Polarisation of emitted light reports the rotation of a fluorescent probe.
On to `Cc1ccc(NS(=O)(=O)c2ccc(N/N=C/c3ccccc3OCC(=O)O)c([N+](=O)[O-])c2)c(C)c1`, for which the inhibition was 84.3% (active).
On to `COc1ccc(OC)c(Nc2nc(-c3ccc(O)c(O)c3)cs2)c1`, for which the inhibition was 50.8% (active).
Consider `c1ccc(CSc2nnc(-c3ccco3)c(-c3ccco3)n2)cc1`, for which the inhibition is 33.6% (active).
As for `COCCNC(=O)Nc1ccc2nc(-c3ccco3)c(-c3ccco3)nc2c1`, the inhibition is 33.1% (active).
